Experimental data published in the supplement of paper PMC6555819.

Tests used:
Assay in all cases: PBM binding z-score (relative to random genomic background probes); higher = stronger binding; sequences stand for … in GC…GCGATTGACAGCGTAGAATGAAGG
[1] = test system: RARb homodimer (NR concentration 270 nM)
Method in brief: (§1)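 Custom Agilent 4×180K protein-binding microarrays carried double-stranded probes, each with a 34-nt variable region. These regions held direct-repeat seeds, single-nucleotide variants, half-site ablations and random human genomic background sequences. Ligand-free nuclear receptor dimers were incubated on the arrays for 1 h, antibodies against each partner (one per run) detected binding, and scanned fluorescence was regression-normalized. Binding z-scores take the random background probes as reference.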

[2] = test system: RARg:RXRa (NR concentration 270 nM, RXRa partner concentration 90 nM)
Method in brief: as §1

[3] = test system: RARg homodimer (NR concentration 270 nM)
Method in brief: as §1

[4] = test system: RXRa DBDmut IVT, anti-RXR (DBD mutation: RXRa K156A/R161A, NR concentration 90 nM)
Method in brief: as §1

[5] = test system: RXRa homodimer (NR concentration 180 nM)
Method in brief: as §1

[6] = test system: THRa:RXRa (NR concentration 90 nM, RXRa partner concentration 90 nM)
Method in brief: as §1

[7] = test system: THRa homodimer (NR concentration 90 nM)
Method in brief: as §1

[8] = test system: VDR:RXRa (NR concentration 270 nM, RXRa partner concentration 90 nM)
Method in brief: as §1

[9] = test system: VDR homodimer (NR concentration 270 nM)
Method in brief: as §1

| Sequence | PBM binding z-score [1] | PBM binding z-score [2] | PBM binding z-score [3] | PBM binding z-score [4] | PBM binding z-score [5] | PBM binding z-score [6] | PBM binding z-score [7] | PBM binding z-score [8] | PBM binding z-score [9] |
| --- | --- | --- | --- | --- | --- | --- | --- | --- | --- |
| AGTCGAAGTTCACTAGGTAACGTAAGATTCAGCT | 1.74 | 2.29 | 2.93 | 3.45 | 1.6 | 1.05 | -0.0118 | 2.44 | 2.7 |
| CAGCCTAGGTCGGGGCCAGTATAGGAGGAACGTT | 0.941 | 0.359 | 0.842 | -0.52 | -0.0745 | 0.171 | -0.524 | -0.53 | -0.348 |
| CGAACTAGGTCAAGGACAGAGAATCTCCGCACGC | 2.93 | 3.95 | 4.67 | 1.52 | 2.61 | 2.74 | 1.79 | 1.02 | 0.0808 |
| TCTTGTAGATCAATAGAGGTTAACAAAGTGCGCT | 1.38 | 1.11 | 0.826 | 0.564 | 1.68 | 2.62 | -0.415 | 2.2 | 0.462 |
| CCAGAGAGGTGAGAAGGTAACTCAGCCTCGATTA | 1.31 | 1.52 | 1.22 | 0.0821 | 1.05 | 1.19 | 0.396 | 0.23 | 0.477 |
| CCAGACAGGTGAGAGGTAACTCAGTCTGGTACGC | 0.491 | 0.564 | 0.526 | -0.348 | 0.784 | 0.574 | -0.109 | -0.0647 | -0.514 |
| CCTACTGGGCCAAAGTTCATTGATTCCAATGCTC | 3.34 | 3.23 | 2.56 | 2.37 | 2.73 | 1.44 | 0.0374 | 3.24 | 3.96 |
| TCTATTAGTTGCAGGGCAACCGACGAGTCCGTTT | 0.506 | 0.104 | 0.0745 | 1.28 | 0.296 | 0.323 | 0.293 | 0.743 | 1.45 |
| ACTCGGAGGACAAAGGTCAGAGCTACGCCAGTGA | 4.27 | 5.92 | 5.23 | 1.08 | 5.45 | 3.35 | 0.581 | 3.36 | 1.03 |
| ATACCAAGGTGATCGTGAGGTGGTTGATACTAAC | 0.533 | 0.588 | 0.258 | -0.212 | 0.48 | 1.61 | 0.979 | -0.0231 | 0.166 |
| GCTGCTAGGTCAGGTAGGTCAGCTAACGGGTACG | 4.09 | 4.09 | 4.85 | 0.899 | 2.38 | 2.78 | 0.866 | 3.35 | 0.966 |
| CCTCTGAGGACAGAAGGTCAGAGCTGTCCGCTTT | 3.74 | 3.76 | 3.58 | 1.08 | 2 | 3.4 | 1.58 | 1.2 | 0.647 |
| CGAAATAGGTCAGAACAGGACAGTGAAGGATGAT | 2.82 | 3.36 | 4.15 | 0.269 | 2.42 | 4.13 | 0.228 | 1.71 | 0.382 |
| CGTCCAAGGTCAGAGAGCTCAGTGAATGCCGAGT | 3.53 | 4.54 | 5.24 | 2.67 | 3.25 | 3.14 | 1.42 | 2.76 | 1.5 |
| CAATCTAGGTCAAGAGGTCAAAGTCCGCTTCCCG | 5.66 | 8.19 | 7.48 | 2.79 | 8.19 | 4.5 | 2.95 | 6.23 | 5.19 |
| TCTAGTTGGTCACGGAGGTCACACAGGACGGGTA | 4.25 | 4.69 | 4.9 | 0.898 | 4.86 | 3.75 | 2.62 | 5.94 | 3.06 |
| TTACCAAGGTGAGCTAAGGTCGTTGATCCAACTC | 1.72 | 1.56 | 1.15 | -0.158 | 1.65 | 4.71 | 2.41 | 3.13 | 1.29 |
| ACTCAAAGTTCACTAGGTAACGTAAGATTCAGCT | 3.65 | 4.84 | 5.79 | 4.63 | 3.51 | 2.22 | 0.585 | 4.17 | 4.45 |
| GCTAGCAGGCCTTTTGGGTCACTCAATGACGGGC | 1.39 | 0.621 | 0.516 | -0.579 | 0.552 | 2.11 | 0.611 | -0.0926 | -0.536 |
| CCTATTAGTTGACCATAAGGGCAACGGAAGCTCG | 1.92 | 1.29 | 0.865 | 0.278 | 0.632 | 1.84 | 1.47 | 0.803 | 0.902 |
| TATACAGGGTCAAAGGCCTGAGTACGAATGTCGA | 3.17 | 5.49 | 4.87 | 2.89 | 6.3 | 3.28 | 0.678 | 4.53 | 3.41 |
| TAGCCTAGGTCATGGGCCAGAATACCACGCGAAC | 2.86 | 4.27 | 4.29 | 0.064 | 3.81 | 2.89 | 1.07 | 1.91 | -0.109 |
| TCTCGGAGGACACGAGAGGTCAGAGCTCGACATC | 4.3 | 3.89 | 4.28 | 0.77 | 3.07 | 3.98 | 1.64 | 3.41 | 1.81 |
| ATCTCTAGGTAACAAGTGCAGTGAAAGAGAGGAC | 0.571 | 0.393 | 0.624 | -0.169 | 0.249 | 1.11 | 0.468 | 0.287 | 0.625 |
| CGAACGAGGGCATGAGTAGATAGCAAATGCCGAT | 0.586 | 1.22 | 1.57 | 2.03 | 0.713 | 0.742 | -0.437 | 0.5 | 0.55 |
| AGAATGAGGTTACCAAAGATCAGGGATACGCTTG | 1.07 | 2.08 | 1.72 | 1.22 | 2.54 | 2.8 | 1.06 | 1.39 | 0.23 |

| Sequence | PBM binding z-score [1] | PBM binding z-score [2] | PBM binding z-score [3] | PBM binding z-score [4] | PBM binding z-score [5] | PBM binding z-score [6] | PBM binding z-score [7] | PBM binding z-score [8] | PBM binding z-score [9] |
| --- | --- | --- | --- | --- | --- | --- | --- | --- | --- |
| CCTTACGGGTCAAGGTTATAACACGGGTGGTACG | 3.35 | 5.02 | 4.89 | 1.1 | 5.42 | 3.06 | 0.539 | 3.51 | 1.41 |
| CAGCCGAGGTCAGGGCCAGTATAGGAGGAACGTT | 3.81 | 5.52 | 5.53 | 2.15 | 5.24 | 3.92 | 1.97 | 3.64 | 1.53 |
| TCGAGTAGGTTATGGGCATTCAGAATGGCGTCGA | -0.0176 | -0.0222 | -0.106 | -0.148 | 0.459 | -0.261 | -0.66 | -0.235 | -0.437 |
| AGTCAAAGTTCAGAACGAGGTAACGTAAAGCACG | 2.66 | 4.62 | 4.15 | 3.09 | 2.76 | 3.63 | 0.7 | 2.86 | 1.94 |
| ATATGTAGGTTATCGGGTCCTTCAGTTTGCGCAT | 0.87 | 0.677 | 0.506 | 0.751 | 0.855 | 0.708 | 0.719 | 3.81 | 1.51 |
| GCGTCTGGGGCAAAGCAGGTTACCATAAGGTTGG | 1.13 | 0.435 | 0.815 | -0.387 | 0.339 | 3.04 | 0.0693 | 0.117 | -0.358 |
| TCTGCTAGGTCAACGATGGTCAGCTAATCTGCTA | 3.36 | 4.01 | 4.95 | 1.24 | 2.42 | 3.15 | 0.461 | 1.54 | -0.403 |
| CGTCAAAGTTCATCTAAGGTAACGTAAAGCACGC | 4.35 | 5.77 | 6.43 | 5.14 | 4.66 | 5.26 | 2.52 | 5.24 | 5.45 |
| ATCAAAAGGTCGACGAGGTGAGTATACACCGTTT | 3.3 | 4.4 | 4.08 | 1.52 | 4.69 | 3.9 | 1.05 | 5.4 | 0.947 |
| TCATATATGTAATACAGGTGAAAGTCGGCATCTA | 0.413 | 0.595 | 0.586 | 1.59 | 1.13 | 0.578 | 0.0633 | 0.899 | 0.192 |
| CCTACTGGGCCATTCAGAGGTCATGGATCATATG | 4.22 | 4.63 | 3.45 | 0.21 | 4.21 | 3.64 | 1.55 | 3.92 | 2.09 |
| GCTTCTAGGTCAACTGATGGTCAGCTAAAGCTCG | 3.97 | 5.38 | 5.89 | 1.54 | 3.56 | 3.5 | 1.79 | 2.06 | 0.255 |
| TCTTGTAGATCAAAGGTTATGAAAGCCGAAGCCT | 1.25 | 1.65 | 0.684 | 0.966 | 3.08 | 1.46 | -0.27 | 1.25 | 0.204 |
| TATACAGGGTCAAAGGCCACAGTACGAATGTCGA | 3.85 | 6.13 | 5.62 | 3.08 | 7.97 | 3.53 | 1.28 | 5.15 | 3.15 |
| ATCTCTAGGTAATCAAGTTCAGTGAATGCCGAAC | 1.24 | 0.838 | 0.72 | 0.825 | 0.439 | 1.26 | 0.487 | 4.21 | 2.59 |
| TTACCAGGGTGAAAGGTCGTTGATGCACGCCTTG | 2.58 | 3.82 | 1.48 | 0.566 | 6.13 | 2.9 | 0.639 | 3.28 | 1.87 |
| CGAACTAGGTCATTGACAGGCCAGTGAATAGTAA | 2.44 | 4.45 | 4.53 | 1.99 | 3.06 | 2.53 | 0.248 | 1.88 | 0.674 |
| ATCGAAAGGTCCTGAGGTGAGTATACAGAAAGGC | 1.02 | 1.36 | 0.977 | -0.513 | 1 | 1.98 | 0.778 | 0.189 | -0.0485 |
| TGAACGAGGTTAAAGATCAGGGAACGTGGCGTCG | 0.576 | 2.39 | 1.35 | 0.835 | 3.89 | 2.04 | -0.132 | 1.8 | 0.34 |
| CAATCTAGGTCAAGGTCAAAGTCGGTTTGTGCCA | 5.05 | 5.89 | 6.37 | 3.25 | 5.61 | 4.65 | 4.37 | 4.97 | 4.3 |
| TCTAGCAGGCCAGGGGGTCACTCAAGAGGTACGG | 3.61 | 5.22 | 4.08 | 1.3 | 5.38 | 3.35 | 1.52 | 4.25 | 2.91 |
| AATACAGGGTCACTAGGCCATAGTAGGTACGAAT | 3.38 | 5.37 | 4.61 | 2.58 | 5.6 | 3.55 | 1.24 | 4.25 | 2.98 |
| CGAACGAGGGCAGGAGTTGATAGCAAATGCCGAT | 0.754 | 0.906 | 1.13 | 0.67 | 0.365 | 0.403 | -0.595 | -0.167 | 0.281 |
| AATACACGGTCACTAGGCCAGAGTAGGTACGAAT | 1.85 | 1.78 | 2.19 | 0.0529 | 0.672 | 0.48 | -0.267 | 0.248 | 0.314 |
| TCGAGTAGGATACCAATGGGGCATTCAGCTTTCT | -0.451 | -0.58 | -0.482 | 0.0326 | -0.263 | -1.38 | -1.03 | -0.497 | -1.09 |
| ATCGAAAGGTCGAAGGTGGGTATACCCACCCGAA | 2.02 | 3.9 | 3.4 | 0.146 | 4.23 | 1.81 | -0.334 | 2.54 | 0.567 |
